{"source": "PubChem BioAssay AID492952", "about": "(Southern Research Specialized Biocontainment Screening …, 2010)", "note": "Screen size: about 2,300 compounds; about 1,500 (65%) were called active. So high a share suggests a set chosen from earlier hits. This is one part of the list. Results with a measured potency or affinity are listed apart. Values without a mark were called inactive. How the calls were made is not given here."}
{"experiment": "replicating M. tuberculosis growth inhibition, dose response, non-replicating M. tuberculosis project, H37Rv (AID 492952);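 further: Mycobacterium tuberculosis grown in culture; growth inhibition read after a week of incubation; 0% = bacteria alone untreated and 100% = bacteria with high antibiotic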", "conditions": "series mostly up to 50 µM; inhibition: at the top concentration", "units": {"inhibition": "%"}}
{"smiles": "CC(=O)CCC1CC(c2ccc(Cl)cc2)=NO1", "note": "(stereo not drawn)", "inhibition": -2.41}
{"smiles": "COC(=O)c1ccccc1NC(=O)C1CC(c2ccc(F)cc2)=NO1", "note": "(stereo not drawn)", "inhibition": 0.43}
{"smiles": "COc1ccc(OCCC(=O)OCC(=O)Nc2ccc(Br)cc2)cc1", "inhibition": -1.7}
{"smiles": "CC(C)(C)c1ccc(OCCC(=O)OCC(=O)NC2CCCCC2)cc1", "inhibition": 7.57}
{"smiles": "O=C(COc1ccc([N+](=O)[O-])cc1)NNC(=O)c1cccs1", "inhibition": 1.87}
{"smiles": "CC/C(=C\\c1oc2cc3ccccc3cc2[n+]1CC)Nc1ccccc1", "inhibition": 7.42}
{"smiles": "CCOC(=O)c1c(-c2ccc(C)o2)csc1NC(=O)CN1CCCCC1", "inhibition": -3.2}
{"smiles": "Brc1ccc(OCCCCN2CCCCC2)cc1", "inhibition": 4.82}
{"smiles": "CCc1nnc(NC(=O)CN2CCN(c3ccccc3F)CC2)s1", "inhibition": 2.97}
{"smiles": "COc1ccc2cc(C(=O)NCc3ccccc3)c(=O)oc2c1", "inhibition": 2.96}
{"smiles": "NC(=O)N/N=C/c1ccccc1OC(=O)c1cc2ccccc2oc1=O", "inhibition": -0.54}
{"smiles": "COCCNC(=O)c1cc2cc(Cl)cc(Cl)c2oc1=O", "inhibition": 17.8}
{"smiles": "COc1cccc2cc(C(=O)c3ccc([N+](=O)[O-])cc3)oc12", "inhibition": -3.88}
{"smiles": "CC(C)[C@H](NC(=O)c1ccc(Br)cc1)C(=O)NC1CCCCC1", "inhibition": -2.73}
{"smiles": "Oc1ccc(Cl)cc1CNCc1ccc(F)cc1", "inhibition": 6.19}
{"smiles": "O=C(N/N=C/c1coc2ccccc2c1=O)c1ccc(Cl)cc1", "inhibition": -4.23}
{"smiles": "O=C(N/N=C/c1cccc(F)c1)c1c(O)c2ccccc2[nH]c1=O", "inhibition": -1.02}
{"smiles": "C=CCn1c(=O)c(C(=O)Nc2cccnc2)c(O)c2ccccc21", "inhibition": 4.9}
{"smiles": "O=C1CC(N2CCSCC2)C(=O)N1CCc1ccccc1", "note": "(stereo not drawn)", "inhibition": -2.96}
{"smiles": "Cc1cc2ccccc2n1CCNC(=O)C(C)(C)C", "inhibition": 0.54}
{"smiles": "CC1CCN(CCOCCSc2ccc(Cl)cc2)CC1", "inhibition": 3.18}
{"smiles": "O=C(COc1ccc(Cl)cc1)Nc1ccc2[nH]ncc2c1", "inhibition": -6.62}
{"smiles": "CCCCCCNC(=O)c1ccc(Br)o1", "inhibition": -4.43}
{"smiles": "C=CCNc1nc(C(=O)OCC(=O)c2cccc(Br)c2)cs1", "inhibition": -5.99}
{"smiles": "COc1ccc(C(=O)Nc2ccccc2C(=O)N/N=C/c2ccco2)cc1", "inhibition": -1.33}
{"smiles": "CCOc1ccc(OCc2ccc(C(=O)N/N=C(\\C)c3ccccn3)cc2)cc1", "inhibition": 6.16}
{"smiles": "CC(=O)NCCOC(=O)Nc1sc(=S)n(C)c1C", "inhibition": 0.93}
{"smiles": "C/C(=N\\Nc1ccc(Cl)cc1)c1ccccn1", "inhibition": 5.57}
{"smiles": "Cc1cc(O)c(-c2cc(O)c(C)cc2O)cc1O", "inhibition": 7.62}
{"smiles": "O=C(COC(=O)c1ccccn1)Nc1cccc(Cl)c1Cl", "inhibition": 7.17}
{"smiles": "COC(=O)c1ccc(COC(=O)CCS(=O)(=O)c2ccc(C)cc2)cc1", "inhibition": 1.11}
{"smiles": "CC(C)(C)C(=O)COc1ccccc1[N+](=O)[O-]", "inhibition": 5.63}
{"smiles": "COCCn1c(C)cc(C(=O)COC(=O)c2ccc(Br)o2)c1C", "inhibition": 2.14}
{"smiles": "C=CC[n+]1ccn(-c2nc3ccccc3nc2[N-]S(=O)(=O)c2cccs2)c1", "inhibition": 0.1}
{"smiles": "CCCCSc1nnc(-c2cc(Br)ccc2N)c(=O)[nH]1", "inhibition": 0}
{"smiles": "CC(Cc1cccs1)NC(=O)c1cccc(Cl)c1", "note": "(stereo not drawn)", "inhibition": 1.12}
{"smiles": "Cc1ccc(C(=O)CCNc2ccc(Br)cc2)o1", "inhibition": 3.32}
{"smiles": "C/C(=N\\NC(=O)c1cccs1)c1ccc2c(c1)OCO2", "inhibition": 5.02}
{"smiles": "Cc1ccc(NC(CC(=O)c2ccccc2)C(=O)O)cc1Cl", "note": "(stereo not drawn)", "inhibition": -5.41}
{"smiles": "Cc1ccc(C(=O)CCNc2ccc(F)c(Cl)c2)o1", "inhibition": -3.31}
{"smiles": "CC(C)COc1ccc(C(=O)CCN2CCCCC2)cc1", "inhibition": 2.45}
{"smiles": "COc1cc(C(=O)CCN2CCC(c3ccccc3)C2)cc(OC)c1OC", "note": "(stereo not drawn)", "inhibition": 0.03}
{"smiles": "CC(C)Oc1ccc(C(=O)CCN2CCCCC2)cc1", "inhibition": -0.55}
{"smiles": "CCCCc1ccc(NS(=O)(=O)c2c(C)n(C)c(=O)n(C)c2=O)cc1", "inhibition": 4.26}
{"smiles": "C=C(C)C1CC=C(C)/C(=N/NC(=O)CNc2ccc(OCC)cc2)C1", "note": "(stereo not drawn)", "inhibition": -10.1}
{"smiles": "CC1N(C)c2cccc3cccc(c23)N1C", "inhibition": 10}
{"smiles": "CCCCCCCCCCn1ccc(=N)cc1", "inhibition": 21.1}
{"smiles": "CCc1ccc(OCCCC(=O)NCc2ccco2)cc1", "inhibition": 3.11}
{"smiles": "Nc1ccc2c(c1)oc1ccccc12", "inhibition": 11.9}
{"smiles": "CCOC(=O)c1cn(Cc2cccc(Cl)c2)nn1", "inhibition": -2.8}
{"smiles": "COc1cc(/C=C2\\C(=O)N(c3ccc(S(N)(=O)=O)cc3)N=C2C)ccc1OC(=O)c1ccco1", "inhibition": 21.7}
{"smiles": "COc1cc(/C=N/Nc2ccc(Cl)c(C(=O)O)c2)ccc1OC(=O)c1ccco1", "inhibition": -1.31}
{"smiles": "O=C(COc1ccccc1)NNc1nc2ccccc2s1", "inhibition": 18.4}
{"smiles": "CC/C(=C\\C=C\\[C@@H]1C=C[C@@H]2CCC[C@H]2[C@@H]1C(=O)c1ccc[nH]1)[C@@H]1O[C@@H]([C@@H](C)C(=O)O)CC[C@@H]1C", "inhibition": 7.84}
{"smiles": "Cc1cccc(NCc2ccc([N+](=O)[O-])s2)c1", "inhibition": 4.84}
{"smiles": "CCCc1nnc(-c2ccc(OC)cc2)o1", "inhibition": 14.5}
{"smiles": "CCc1cc(C=NC2CCCCC2)c(O)s1", "inhibition": -4.16}
{"smiles": "CCc1ccc(C(=O)NC2CCCCC2)s1", "inhibition": 0.32}
{"smiles": "CC(=O)c1c(O)cc(=O)n(-c2ccccc2)c1-c1ccc(C)cc1", "inhibition": 6.58}
{"smiles": "CCOC(=O)c1c(NC(=O)COC(=O)c2ccccn2)sc2c1CCC2", "inhibition": 9.82}
{"smiles": "O=C(Oc1cccc([N+](=O)[O-])c1)c1ccc2c(=O)n3c(nc2c1)CCC3", "inhibition": -8.67}
{"smiles": "Cc1ccc2c(CC(=O)OCC(=O)Nc3ccc(Cl)cn3)coc2c1", "inhibition": -4.98}
{"smiles": "Cc1ccc(NC(=O)CN(C)C2CCCCC2)cc1Br", "inhibition": 22.1}
{"smiles": "O=C(Nc1ccccc1N1CCCC1)c1cccc(F)c1", "inhibition": 29.2}
{"smiles": "Cc1noc(C)c1COc1ccc(C(=O)Nc2ccccn2)cc1", "inhibition": -1.81}
{"smiles": "O=C(Nc1ncccc1O)c1ccc(Oc2ccccc2)cc1", "inhibition": 27.8}
{"smiles": "O=C(Nc1ncccn1)c1ccc([N+](=O)[O-])o1", "inhibition": 14.3}
{"smiles": "O=C(Nc1cccnc1)c1ccc(-c2ccc(Cl)cc2)o1", "inhibition": 20.2}
{"smiles": "CCOC(=O)c1ccc(N=C2SC(C(=O)Nc3ccc(C(=O)O)cc3)CC(=O)N2Cc2cccs2)cc1", "note": "(stereo not drawn)", "inhibition": 2.14}
{"smiles": "COC(=O)C1=C(C(=O)OC)C(c2cc(Cl)ccc2O)c2sc(=O)[nH]c2S1", "note": "(stereo not drawn)", "inhibition": 2.08}
{"smiles": "Cc1ccc(SCCC(=O)OCC(=O)NCC2CCCCC2)cc1", "inhibition": -0.3}
{"smiles": "COc1ccccc1NC(=O)CCN1CCN(c2ccc(Cl)cc2)CC1", "inhibition": -6.12}
{"smiles": "CC(/C=C/c1ccco1)=N/NC(=O)c1ccc(C)nc1", "inhibition": 2.23}
{"smiles": "CC(/C=C/c1ccc2c(c1)OCO2)=N/NC(=O)C1COc2ccccc2O1", "note": "(stereo not drawn)", "inhibition": 16.9}
{"smiles": "O=C(N/N=C/c1ccc[nH]1)c1cccnc1", "inhibition": -6.3}
{"smiles": "Cn1cccc1/C=N/NC(=O)c1ccco1", "inhibition": 9.93}
{"smiles": "O=C(N/N=C/c1ccc(Br)s1)c1cccnc1", "inhibition": 3.06}
{"smiles": "O=C(N/N=C/c1ccc[nH]1)c1ccc(Cl)cc1", "inhibition": 20.1}
